D1 allo mod – allosterically modulates the human D1 dopamine receptor | HEK293 D1, CRE-luciferase, dopamine EC30 potentiation; actives deviate in either direction | B-score at 10 µM | actives 5.9% (n = 58,000) | AID 641;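 active means luminescence count or its row- and column-corrected plate score outside the 99.7% band of the plate's sample wells, on either side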
CYP2C9 inhib – blocks human cytochrome P450 2C9; inhibition, % at 5 µM; AID 777; actives 20% (n = 96,000); CYP2C9 Supersomes, luciferin-H conversion, luminescence;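 active means blocking of liver enzyme CYP2C9 beyond about 50% at 5 µM, limit read from the data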
Target sequence (P11712 whole entry, looked up): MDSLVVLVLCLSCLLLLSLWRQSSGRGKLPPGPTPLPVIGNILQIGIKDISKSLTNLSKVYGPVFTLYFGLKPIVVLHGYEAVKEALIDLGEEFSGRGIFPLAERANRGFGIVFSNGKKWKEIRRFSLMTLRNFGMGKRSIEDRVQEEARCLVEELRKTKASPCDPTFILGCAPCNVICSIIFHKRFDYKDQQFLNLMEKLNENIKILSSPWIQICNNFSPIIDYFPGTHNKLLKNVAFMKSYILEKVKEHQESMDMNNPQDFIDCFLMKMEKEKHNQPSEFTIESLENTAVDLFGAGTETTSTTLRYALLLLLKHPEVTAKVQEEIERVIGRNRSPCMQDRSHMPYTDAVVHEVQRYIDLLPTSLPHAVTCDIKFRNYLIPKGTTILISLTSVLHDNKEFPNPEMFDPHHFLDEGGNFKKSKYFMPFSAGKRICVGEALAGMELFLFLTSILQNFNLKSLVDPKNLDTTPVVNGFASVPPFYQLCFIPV
CYP2C9 activ – increases human cytochrome P450 2C9 activity; P11712; recombinant CYP2C9, luciferin-H conversion, luminescence; stronger effect = higher value; factor 1 = untreated enzyme, 0 = blocked; activation factor at 5 µM; actives 1.4% (n = 96,000); AID 1024;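 active means activation factor of 2 or more for CYP2C9 at a 5 µM dose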;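 further: 0 = sulfaphenazole-blocked wells and 1 = vehicle-only wells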
CYP2C19 inh – human CYP2C19 inhibition; P33261; CYP2C19 Supersomes, luciferin-H EGE luminescence, 30 min; inhibition, % at 5 µM; actives 21% (n = 96,000); AID 778;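 active means CYP2C19 inhibition above a set limit at 5 µM in the primary screen, cut at about 50% in these data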;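 further: plate controls were negative control wells for no effect and 2.5 mM tranylcypromine positive control for full effect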
CYP2C19 act – activators of human cytochrome P450 2C19 | AID 1025 | 96,000 tested, under 10 active | activation factor at 5 µM | P33261 | recombinant CYP2C19, luciferin-H EGE luminescence; stronger effect = higher value; 0 = fully inhibited enzyme, 1 = untreated enzyme;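 active means activation factor of at least 2 at 5 µM in the primary screen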;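 further: 0 = wells with 2.5 mM tranylcypromine and 1 = vehicle-only wells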
hDAT+cocaine – human DAT dopamine uptake with cocaine, either direction; Q01959; LLC-PK1 hDAT cells, [14C]-dopamine uptake with cocaine IC80; actives deviate in either direction; B-score at 10 µM; actives 1.3% (n = 110,000); AID 449768;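 active means Z score or B-score, a plate-position-corrected score, falls beyond the plate's 99.7% confidence bounds, in either direction; inactive means both scores lie inside the 99.7% bounds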;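 further: scored against the spread of the other compound wells on the same plate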
The depositor's hits bear a star; nt = no result shown. In the library only some 28% were active in any assay of this set; here they are far more common.

SMILES | D1 allo mod | CYP2C9 inhib | CYP2C9 activ | CYP2C19 inh | CYP2C19 act | hDAT+cocaine
CCc1cccc(NC(=O)c2ccc(NS(=O)(=O)c3c(C)noc3C)cc2)c1 | 0.79 | 51.2* | 0.5 | 6.6 | 0.9 | 0.422
Cc1cc(C(=O)CSc2nnnn2-c2ccccc2)c(C)n1CCc1ccccc1 | nt | -5.5 | 1.1 | 50.5* | 0.5 | -0.0235
O=C(CSc1nnc2ccccn12)NCc1cccs1 | -0.191 | 7.3 | 0.9 | 16.2 | 0.8 | -0.251
O=C(CCS(=O)(=O)c1ccc(Br)s1)NC1CCCCCC1 | nt | 1.7 | 1 | -10.1 | 1.1 | 0.792
Cc1ccc(C)c(N2CCN(C(=O)C3CCN(S(=O)(=O)c4cccc5nsnc45)CC3)CC2)c1 | -0.596 | 49.0 | 0.5 | 40.2 | 0.6 | nt
COc1ccc(CCN=CC2=C(O)CCCC2=O)cc1OC | 1.12 | -11.6 | 1.1 | -10.1 | 1.1 | -0.0937
CC(=O)c1ccc(NC(=O)C2(c3ccccc3)CCOCC2)cc1 | nt | 50.4* | 0.5 | 34.0 | 0.7 | 0.8
C/C(=N\NC(=O)c1[nH]c2c([N+](=O)[O-])cc(C)cc2c1-c1ccccc1)c1cccnc1 | nt | 30.0 | 0.7 | 62.3* | 0.4 | 1.89
N#Cc1ccc(CSc2nnc(-c3cccc(S(=O)(=O)N4CCCCC4)c3)o2)cc1 | nt | 19.1 | 0.8 | 20.1 | 0.8 | -0.419
CC(C)C[C@@H](CO)NC(=O)CC[C@H](NC(=O)OC(C)(C)C)C(=O)N(Cc1ccccc1)Cc1ccccc1 | nt | nt | nt | nt | nt | -0.0804
CCCCOc1ccc(CSc2ncn[nH]2)cc1 | -0.367 | 73.0* | 0.3 | 93.3* | 0.1 | 0.116
CCN(CC)S(=O)(=O)c1ccc(NC(=O)CC(NC(C)=O)c2ccccc2)cc1 (stereo not drawn) | nt | 86.1* | 0.1 | 49.8 | 0.5 | -0.0552
COc1cccc(OCc2nc3c4cnn(-c5ccccc5)c4ncn3n2)c1 | 0.211 | 30.0 | 0.7 | 53.2* | 0.5 | 1.06
CC(C)Oc1ccc(-c2cc(=O)[nH]c(=O)[nH]2)cc1 | -0.921 | -27.4 | 1.3 | -16.5 | 1.2 | 0.698
O=C(c1cc2ccccc2oc1=O)N(Cc1ccccc1)Cc1ccc2c(c1)OCO2 | nt | nt | nt | nt | nt | 0.414
COc1ccccc1NC(=O)c1cc(Sc2nncn2C)nc2ccccc12 | 0.00593 | 79.8* | 0.2 | 38.5 | 0.6 | 0.652
Cc1ccc(-n2c(SCc3cc(=O)n4ccsc4n3)nnc2-c2cccnc2)c(C)c1 | -0.399 | 34.7 | 0.7 | 12.5 | 0.9 | nt
Cn1nnnc1SCC(=O)Nc1ccccn1 | nt | 41.1 | 0.6 | 44.4 | 0.6 | -0.463
COc1ccc(C2c3c(ncn(CCN4CCOCC4)c3=N)Oc3ccc4ccccc4c32)cc1 (stereo not drawn) | nt | 55.5* | 0.4 | 50.0* | 0.5 | 3.38*
COc1ccc(C(=O)Nc2ccccc2C(=O)NCc2ccco2)cc1OC | nt | 36.5 | 0.6 | 20.5 | 0.8 | 0.699
COC(=O)c1ccc(N2C(=O)CC(N(C)Cc3ccccc3)C2=O)cc1 (stereo not drawn) | -0.928 | -14.6 | 1.1 | 5.7 | 0.9 | -1.21
COc1cc(S(=O)(=O)N2CCN(c3ccccc3F)CC2)c(OC)cc1Cl | 0.755 | nt | nt | nt | nt | -0.733
CC1CCN(S(=O)(=O)c2ccc3c(c2)oc(=O)n3CC(=O)N2CCc3ccccc3C2)CC1 | nt | 42.0 | 0.6 | 30.3 | 0.7 | 0.00147
COc1ccc(N2CCN(C(=O)c3ccncc3)CC2)cc1 | nt | 38.9 | 0.6 | 78.9* | 0.2 | -0.839
CCC(CC)C(=O)N=C1SC2CS(=O)(=O)CC2N1CCc1ccc(OC)cc1 (stereo not drawn) | nt | 77.0* | 0.2 | 80.5* | 0.2 | -0.948
SMILES | D1 allo mod | CYP2C9 inhib | CYP2C9 activ | CYP2C19 inh | CYP2C19 act | hDAT+cocaine
CCCCNC(=O)CN(C1CCCCC1)S(C)(=O)=O | 0.369 | 74.4* | 0.3 | 30.6 | 0.7 | -0.952
COc1ccc(C2C3=C(CC(C)(C)CC3=O)Oc3ncn4nc(-c5cccnc5)nc4c32)cc1 (stereo not drawn) | 0.522 | nt | nt | nt | nt | nt
CCCc1[nH]nc2c1C(c1ccc(OC)c(CSC3=NCCS3)c1)C(C#N)=C(N)O2 (stereo not drawn) | 3.36 | 57.8* | 0.4 | 45.4 | 0.5 | -0.0353
COc1ccc(N2CCN(C(=O)c3c(-c4ccccc4)noc3C)CC2)cc1 | -0.377 | nt | nt | nt | nt | -0.0831
COc1ccc(OC)c([C@@H]2OCCC=C[C@H]2C)c1 | nt | nt | nt | nt | nt | 0.533
Cc1cc(Br)ccc1SCC(=O)OCC(=O)N1CCN(C(=O)c2ccco2)CC1 | -0.0768 | 61.3* | 0.4 | 66.3* | 0.3 | 0.119
Cc1ccc(C)c(N(CC(=O)NC2CCCC2)C(=O)c2cc3cc4cccc(C)c4nc3s2)c1 | nt | 95.6* | 0 | 18.1 | 0.8 | 0.475

Bioassay records: PubChem BioAssay, several laboratories
